In paper PMC9838217, “Structure of SALL4 zinc finger domain reveals link between AT-rich DNA binding and Okihiro syndrome”:
Positions count from the first letter of the chain named.

Tests used:
Test in all cases: HT-SELEX; high values mean tight binding
Conditions in all cases: protein: recombinant; vector His6-GST; dsDNA, one strand shown
[1] = target: T1, SALL4 ZFC4 WT (HT-SELEX) (Mus musculus, UniProt Q8BX22 870-940)
T1 sequence: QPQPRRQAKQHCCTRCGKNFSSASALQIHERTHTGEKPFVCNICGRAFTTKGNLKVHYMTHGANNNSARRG
In short: (§1)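 Library DNA (1.5 µg in cycle one, 200 ng in later cycles) was incubated with 1 µg of purified recombinant mouse SALL4 zinc finger cluster 4, residues 870–940, in 100 µl buffer (10 mM Tris–HCl pH 7.5, 50 mM NaCl, poly(dI-dC), DTT) at room temperature for 10 min. Up to 6 rounds of Ni2+ bead capture, washing, PCR amplification and reselection were run in triplicate. Reads from MiSeq sequencing were scanned for 6-mers. For each canonical k-mer, binding signal is its read fraction as fold change versus the original random library.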

[2] = target: T2, SALL4 ZFC4 G921D (HT-SELEX) (Mus musculus, UniProt Q8BX22 870-940, G921D)
T2 sequence: T1 sequence with G52D
In short: as §1

[3] = target: T3, SALL4 ZFC4 R900W (HT-SELEX) (Mus musculus, UniProt Q8BX22 870-940, R900W)
T3 sequence: T1 sequence with R31W
In short: as §1

Sequence | binding signal [1] [fold-change vs cycle 0] | binding signal [2] [fold-change vs cycle 0] | binding signal [3] [fold-change vs cycle 0]
TAAGAA | 2.2 ± 0.0931 | 1.87 ± 0.231 | 
AAACCT | 1.23 ± 0.0691 | 1.34 ± 0.0704 | 
AGGTGA | 0.887 ± 0.0607 | 1.04 ± 0.0735 | 0.987 ± 0.0758
CTCAAA | 1.09 ± 0.0723 | 1.2 ± 0.0463 | 
GATGAA | 1.45 ± 0.0431 | 1.43 ± 0.0787 | 1.54 ± 0.0399
ATTGTG | 1.1 ± 0.0622 | 1.18 ± 0.0673 | 
ACGAAA | 1.04 ± 0.0604 | 1.11 ± 0.0388 | 
AATACG | 1.06 ± 0.0521 | 1.1 ± 0.0362 | 
CAGATA | 1.33 ± 0.0697 | 1.29 ± 0.0843 | 
CACCTC | 0.511 ± 0.0163 | 0.689 ± 0.0609 | 0.563 ± 0.0344
TCCAAA | 1.1 ± 0.0395 | 1.17 ± 0.00926 | 1.19 ± 0.0233
ACGTTA | 1.26 ± 0.034 | 1.29 ± 0.0362 | 1.37 ± 0.0435
CATCTC | 0.879 ± 0.041 | 1.01 ± 0.0361 | 
AAATGG | 1.11 ± 0.029 | 1.16 ± 0.0413 | 
GGCATA | 0.502 ± 0.0157 | 0.668 ± 0.0401 | 0.562 ± 0.025
GACCAA | 0.62 ± 0.021 | 0.845 ± 0.0391 | 0.733 ± 0.0369
GAGAGA | 0.898 ± 0.0151 | 1.06 ± 0.0177 | 
AATTTG | 1.6 ± 0.112 | 1.51 ± 0.0903 | 1.56 ± 0.101
ATCCTG | 0.879 ± 0.0324 | 1.02 ± 0.0414 | 
ACTGAG | 0.855 ± 0.0344 | 1.01 ± 0.0137 | 
AGTTGA | 1.26 ± 0.0298 | 1.37 ± 0.0654 | 1.43 ± 0.0288
CTCGTC | 0.385 ± 0.0153 | 0.571 ± 0.0514 | 0.487 ± 0.019
ATAAGG | 1.55 ± 0.0418 | 1.46 ± 0.077 | 1.63 ± 0.0717
ACAAAC | 1.07 ± 0.057 | 1.23 ± 0.0372 | 

Sequence | binding signal [1] [fold-change vs cycle 0] | binding signal [2] [fold-change vs cycle 0] | binding signal [3] [fold-change vs cycle 0]
CACACC | 0.375 ± 0.0351 | 0.561 ± 0.0498 | 0.468 ± 0.0362
CGGTAG | 0.351 ± 0.018 | 0.514 ± 0.0341 | 0.418 ± 0.01
CATGTC | 0.763 ± 0.0529 | 0.939 ± 0.0158 | 0.908 ± 0.0423
GTATTA | 2.23 ± 0.186 | 1.76 ± 0.141 | 1.98 ± 0.125
GCATAA | 1.13 ± 0.0858 | 1.105 ± 0.0098 | 
CCAATA | 1.24 ± 0.0729 | 1.22 ± 0.0438 | 
AACGTA | 1.18 ± 0.0508 | 1.23 ± 0.0704 | 1.3 ± 0.0339
ATGCAA | 1.2 ± 0.113 | 1.18 ± 0.0528 | 
ACCAAT | 1.25 ± 0.0373 | 1.33 ± 0.0543 | 
AGTTTA | 1.89 ± 0.117 | 1.72 ± 0.194 | 1.94 ± 0.143
CCTGTA | 0.809 ± 0.0421 | 0.974 ± 0.0591 | 0.915 ± 0.0586
GCTTTA | 0.998 ± 0.0694 | 1.11 ± 0.0337 | 
TATGGA | 1.65 ± 0.0906 | 1.37 ± 0.0965 | 1.46 ± 0.0813
AAAACT | 1.7 ± 0.107 | 1.57 ± 0.146 | 
ATCACA | 1.39 ± 0.0936 | 1.43 ± 0.11 | 1.48 ± 0.0843
CATAGA | 1.37 ± 0.0454 | 1.34 ± 0.0648 | 
ACGGCA |  | 0.353 ± 0.0815 | 0.221 ± 0.00749
GCCCAC |  | 0.271 ± 0.0717 | 0.151 ± 0.00605
CACGGC |  | 0.228 ± 0.0664 | 0.114 ± 0.0156
CCGCAA |  | 0.347 ± 0.0535 | 0.234 ± 0.0164
GGGGCA |  | 0.291 ± 0.0681 | 0.178 ± 0.00946
CGAGCC |  | 0.272 ± 0.0858 | 0.138 ± 0.0111
CCGGGA |  | 0.341 ± 0.0693 | 0.237 ± 0.0178
ACGGCC |  | 0.206 ± 0.0649 | 0.0993 ± 0.00797
